Measured values from PubChem BioAssay (NCI).
The panel holds about 79,000 compounds, 15% with a hit somewhere; the sample as a whole holds those more often. Active and inactive are the calls of the source. Cut-off read from the data, not from the text of the source: active = growth inhibition above about 70%; inactive = the rest.

Legend:
[1] = NCI Yeast Anticancer Drug Screen. Data for the rad52 strain (AID 147);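 note: 0% = growth of vehicle-treated control cultures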; conditions: S. cerevisiae rad52 mutant growth inhibition, stronger effect = higher value
How it was run: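 Genetically altered yeast (DNA damage repair defect) treated with compound; inhibition calculated relative to vehicle.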

[2] = NCI Yeast Anticancer Drug Screen. Data for the wt1 strain (AID 149);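 note: 0% = growth of vehicle-treated wt1 cultures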; conditions: S. cerevisiae wt1 strain (SPY 50644) growth inhibition, stronger effect = higher value
How it was run: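 Readout: yeast growth inhibition, normalised to vehicle controls, in the wt1 strain exposed to test compounds.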

[3] = NCI Yeast Anticancer Drug Screen. Data for the rad50EPP+ strain (AID 151);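 note: 0% = growth of vehicle-treated control cultures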; conditions: S. cerevisiae rad50 mutant strain, stronger effect = higher value
How it was run: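 Strain rad50EPP+; compound exposure; % growth inhibition vs vehicle.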

[4] = NCI Yeast Anticancer Drug Screen. Data for the rad50 strain (AID 155);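 note: 0% = growth of vehicle-only cultures of the same strain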; conditions: S. cerevisiae rad50 strain growth inhibition, stronger effect = higher value
How it was run: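 Compounds were tested on a yeast strain with an engineered DNA damage repair alteration; the reported value is growth inhibition normalised to vehicle treatment.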

[5] = NCI Yeast Anticancer Drug Screen. Data for the mec2-1 strain (AID 157); conditions: S. cerevisiae mec2-1 strain, stronger effect = higher value
How it was run: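 Cells of the genetically defined mec2-1 yeast strain are incubated with test compound. Inhibition of growth is calculated against vehicle-treated controls.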

[6] = NCI Yeast Anticancer Drug Screen. Data for the rad14 strain (AID 159);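 note: 0% = growth of vehicle-treated control cultures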; conditions: S. cerevisiae rad14 strain growth inhibition, stronger effect = higher value
How it was run: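 Compound-treated yeast with a defined DNA-repair lesion; growth inhibition normalised to vehicle-treated cultures.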

[7] = NCI Yeast Anticancer Drug Screen. Data for the sgs1 mgt1 strain (AID 161);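 note: 0% = growth of cultures given vehicle only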; conditions: S. cerevisiae sgs1 mgt1 strain, stronger effect = higher value
How it was run: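 Read-out: growth inhibition vs vehicle controls. Cells: mutant yeast strain deficient in DNA damage repair.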

[8] = NCI Yeast Anticancer Drug Screen. Data for the CLN2oe strain (AID 163);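 note: 0% = growth of vehicle-only control cultures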; conditions: S. cerevisiae CLN2oe strain, stronger effect = higher value
How it was run: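 Strain altered in cell-cycle control, incubated with compound; growth compared to solvent-treated controls.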

[9] = NCI Yeast Anticancer Drug Screen. Data for the cln2 rad14 strain (AID 165);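 note: 0% = growth equal to vehicle treated cultures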; conditions: S. cerevisiae cln2 rad14 strain, stronger effect = higher value
How it was run: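 The screen exposed genetically defined yeast (cln2 rad14) to test compounds and scored growth inhibition relative to vehicle-treated controls.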

[10] = NCI Yeast Anticancer Drug Screen. Data for the bub3 strain (AID 167); conditions: S. cerevisiae bub3 mutant strain, stronger effect = higher value
How it was run: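 Growth of a checkpoint-deficient yeast mutant is measured after compound exposure. Values represent inhibition relative to vehicle.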

[11] = NCI Yeast Anticancer Drug Screen. Data for the wt2 strain (AID 169);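 note: 0% = growth of vehicle-treated yeast cultures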; conditions: S. cerevisiae wt2 strain growth inhibition, stronger effect = higher value
How it was run: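 Steps: yeast strain treated with compound; growth recorded; inhibition calculated relative to cultures given vehicle alone.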

[12] = NCI Yeast Anticancer Drug Screen. Data for the mlh1 strain (AID 171);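 note: 0% = growth of vehicle-treated control cultures of the same strain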; conditions: S. cerevisiae mlh1 strain growth inhibition, stronger effect = higher value
How it was run: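 Yeast screen: mutant strain plus compound, growth scored against vehicle control wells.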

[13] = NCI Yeast Anticancer Drug Screen. Data for the sgs1 strain (AID 173);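 note: 0% = growth of vehicle-only control cultures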; conditions: S. cerevisiae sgs1 mutant, stronger effect = higher value
How it was run: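 Inhibition of yeast growth served as the measure. The mutant strain was treated with each compound, and growth was normalised to cultures receiving vehicle alone.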

[14] = NCI Yeast Anticancer Drug Screen. Data for the mlh1 rad18 strain (AID 175); conditions: S. cerevisiae mlh1 rad18 strain growth inhibition, stronger effect = higher value
How it was run: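 Compound-treated yeast growth, normalised to vehicle controls. Strain bears defined DNA repair mutations.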

[15] = NCI Yeast Anticancer Drug Screen. Data for the rad18 strain (AID 177); conditions: S. cerevisiae rad18 mutant growth inhibition, stronger effect = higher value
How it was run: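 Inhibition values reflect reduced yeast growth compared with vehicle-treated controls, using a strain engineered with a DNA damage repair defect.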

[16] = at 5.0 µM (retest, dose inferred, filed as 0.5)
[17] = at 50.0 µM (retest, dose inferred, filed as 5.0)

Measured: growth inhibition

C=C(CCCO)[C@@H]1CC[C@@](C)(O)[C@H]1C
inactive: [1]; at 1.2 µM -7% | [1]; at 3.7 µM -9% | [1]; at 11.0 µM -13% | [1]; at 33.0 µM -8% | [1]; at 100.0 µM -12% | [2]; at 1.2 µM -25% | [2]; at 3.7 µM -33% | [2]; at 11.0 µM -29% | [2]; at 33.0 µM -34% | [2]; at 100.0 µM -35% | [3]; at 1.2 µM -38% | [3]; at 3.7 µM -32% | [3]; at 11.0 µM -54% | [3]; at 33.0 µM -38% | [3]; at 100.0 µM -48% | [4]; at 1.2 µM -5% | [4]; at 3.7 µM -7% | [4]; [16] 38% | [4]; at 11.0 µM -16% | [4]; at 33.0 µM -17% | [4]; at 50.0 µM 49% | [4]; at 100.0 µM -33% | [5]; at 1.2 µM -53% | [5]; at 3.7 µM -39% | [5]; [16] 44% | [5]; at 11.0 µM -48% | [5]; at 33.0 µM -41% | [5]; at 50.0 µM 68.2% | [5]; at 100.0 µM -34% | [6]; at 1.2 µM -51% | [6]; at 3.7 µM -43% | [6]; at 11.0 µM -37% | [6]; at 33.0 µM -35% | [6]; at 100.0 µM -56% | [7]; [16] -1% | [7]; [17] -9% | [7]; at 50.0 µM 55.5% | [8]; at 1.2 µM -24% | [8]; at 3.7 µM -13% | [8]; at 11.0 µM -27% | [8]; at 33.0 µM -25% | [8]; at 100.0 µM -35% | [9]; [16] 46% | [9]; [17] 28% | [9]; at 50.0 µM 9.15% | [10]; at 1.2 µM -17% | [10]; at 3.7 µM -6% | [10]; [16] 18% | [10]; at 11.0 µM -12% | [10]; at 33.0 µM -9% | [10]; [17] -1% | [10]; at 50.0 µM 55.5% | [10]; at 100.0 µM -12% | [11]; at 1.2 µM -30% | [11]; at 3.7 µM -27% | [11]; at 11.0 µM -33% | [11]; at 33.0 µM -30% | [11]; at 100.0 µM -23% | [12]; at 1.2 µM -20% | [12]; at 3.7 µM -23% | [12]; at 11.0 µM -39% | [12]; at 33.0 µM -31% | [12]; at 100.0 µM -48% | [13]; at 1.2 µM -35% | [13]; at 3.7 µM -28% | [13]; at 11.0 µM -31% | [13]; at 33.0 µM -29% | [13]; at 100.0 µM -39% | [14]; [16] 36% | [14]; at 50.0 µM 43.3% | [15]; at 1.2 µM -38% | [15]; at 3.7 µM -38% | [15]; at 11.0 µM -45% | [15]; at 33.0 µM -46% | [15]; at 100.0 µM -66%
active: [4]; [17] 90% | [5]; [17] 93% | [14]; [17] 87%

O=C1c2ccccc2C(=O)c2cc(S(=O)(=O)Nc3ccccc3)ccc21
inactive: [1]; at 1.2 µM 0% | [1]; at 3.7 µM 7% | [1]; at 11.0 µM 16% | [1]; at 33.0 µM 26% | [1]; at 100.0 µM 19% | [2]; at 1.2 µM 5% | [2]; at 3.7 µM 9% | [2]; at 11.0 µM 8% | [2]; at 33.0 µM 9% | [2]; at 100.0 µM 4% | [3]; at 1.2 µM 9% | [3]; at 3.7 µM 21% | [3]; at 11.0 µM 34% | [3]; at 33.0 µM 45% | [3]; at 100.0 µM 47% | [4]; at 1.2 µM 1% | [4]; at 3.7 µM 7% | [4]; [16] 60% | [4]; at 11.0 µM 11% | [4]; at 33.0 µM 23% | [4]; [17] 49% | [4]; at 100.0 µM 22% | [5]; at 1.2 µM -1% | [5]; at 3.7 µM 5% | [5]; [16] 33% | [5]; at 11.0 µM 12% | [5]; at 33.0 µM 21% | [5]; [17] 61% | [5]; at 100.0 µM 19% | [6]; at 1.2 µM -1% | [6]; at 3.7 µM 1% | [6]; at 11.0 µM 7% | [6]; at 33.0 µM 12% | [6]; at 100.0 µM 11% | [7]; [16] 51% | [7]; [17] 61% | [8]; at 1.2 µM -6% | [8]; at 3.7 µM -15% | [8]; at 11.0 µM 5% | [8]; at 33.0 µM 7% | [8]; at 100.0 µM 2% | [9]; [16] 22% | [9]; [17] 37% | [10]; at 1.2 µM 0% | [10]; at 3.7 µM 4% | [10]; [16] 58% | [10]; at 11.0 µM 24% | [10]; at 33.0 µM 33% | [10]; at 100.0 µM 25% | [11]; at 1.2 µM 3% | [11]; at 3.7 µM 6% | [11]; at 11.0 µM 9% | [11]; at 33.0 µM 14% | [11]; at 100.0 µM 8% | [12]; at 1.2 µM 0% | [12]; at 3.7 µM 2% | [12]; at 11.0 µM 10% | [12]; at 33.0 µM 14% | [12]; at 100.0 µM 12% | [13]; at 1.2 µM 2% | [13]; at 3.7 µM 5% | [13]; at 11.0 µM 18% | [13]; at 33.0 µM 22% | [13]; at 100.0 µM 18%
active: [4]; at 50.0 µM 96.2% | [5]; at 50.0 µM 91.4% | [7]; at 50.0 µM 96.2% | [9]; at 50.0 µM 92.2% | [10]; [17] 84% | [10]; at 50.0 µM 96.1% | [14]; [16] 77% | [14]; [17] 75% | [14]; at 50.0 µM 97.7%

CC1C(C#N)(C#N)C(C#N)=C(N)C1(Cl)[N+](=O)[O-] (centres undefined)
active: [1]; at 100.0 µM 85% | [3]; at 33.0 µM 78% | [3]; at 100.0 µM 85% | [4]; [17] 78% | [4]; at 50.0 µM 77.5% | [4]; at 100.0 µM 76% | [5]; [17] 85% | [5]; at 50.0 µM 77.4% | [5]; at 100.0 µM 81% | [7]; [17] 78% | [7]; at 50.0 µM 76% | [8]; at 100.0 µM 88% | [10]; [17] 86% | [10]; at 50.0 µM 73.8% | [10]; at 100.0 µM 84% | [11]; at 100.0 µM 92% | [12]; at 100.0 µM 89% | [13]; at 100.0 µM 90% | [14]; [17] 94% | [15]; at 100.0 µM 87%
inactive: [1]; at 1.2 µM 3% | [1]; at 3.7 µM 33% | [1]; at 11.0 µM 35% | [1]; at 33.0 µM 56% | [2]; at 1.2 µM 10% | [2]; at 3.7 µM 9% | [2]; at 11.0 µM 8% | [2]; at 33.0 µM 22% | [2]; at 100.0 µM 55% | [3]; at 1.2 µM 19% | [3]; at 3.7 µM 37% | [3]; at 11.0 µM 55% | [4]; at 1.2 µM 4% | [4]; at 3.7 µM 26% | [4]; [16] 24% | [4]; at 11.0 µM 29% | [4]; at 33.0 µM 40% | [5]; at 1.2 µM 0% | [5]; at 3.7 µM 30% | [5]; [16] 11% | [5]; at 11.0 µM 32% | [5]; at 33.0 µM 41% | [6]; at 1.2 µM 1% | [6]; at 3.7 µM 8% | [6]; at 11.0 µM 15% | [6]; at 33.0 µM 28% | [6]; at 100.0 µM 67% | [7]; [16] 11% | [8]; at 1.2 µM 19% | [8]; at 3.7 µM 39% | [8]; at 11.0 µM 48% | [8]; at 33.0 µM 53% | [9]; [16] -5% | [9]; [17] 30% | [9]; at 50.0 µM 65.8% | [10]; at 1.2 µM 12% | [10]; at 3.7 µM 12% | [10]; [16] 20% | [10]; at 11.0 µM 20% | [10]; at 33.0 µM 49% | [11]; at 1.2 µM -1% | [11]; at 3.7 µM 7% | [11]; at 11.0 µM 22% | [11]; at 33.0 µM 58% | [12]; at 1.2 µM 11% | [12]; at 3.7 µM 28% | [12]; at 11.0 µM 45% | [12]; at 33.0 µM 68% | [13]; at 1.2 µM 28% | [13]; at 3.7 µM 20% | [13]; at 11.0 µM 37% | [13]; at 33.0 µM 61% | [14]; [16] 19% | [14]; at 50.0 µM 48% | [15]; at 1.2 µM 14% | [15]; at 3.7 µM 17% | [15]; at 11.0 µM 34% | [15]; at 33.0 µM 61%
